Results filed as inconclusive are left out. A number with no mark means an inactive call. The source made the active and inactive calls. Calls come from the whole dose curve; as a rule, active = well fitted cell-killing curve with a large enough effect in the repeat runs; inconclusive = weak or mixed curves, or effect the other way; inactive = flat fitted curve, though single readings scatter.
% is set by controls: 0 for no effect and ±100 for the full control effect; potency is the fitted concentration of half-maximal effect.

The nature of this assay: Nuclear factor erythroid 2-related factor 2/antioxidant responsive element (Nrf2/ARE) small molecule agonists: qHTS cell viability counter screen in human keratinocytes (AID 1919968). Note: nearly all actives have a fitted effect of over 55% in size. To be noted: KeratinoSens HaCaT ARE cells viability, CellTiter-Fluor, 24 h; series mostly up to 92.4 µM; activity change, negative = cytotoxicity: at the top concentration. In outline:
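Viability counter-screen: KeratinoSens reporter cells, DMSO-delivered compounds, 23 h at 37 C, CellTiter-Fluor fluorescence.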
For `CCCC1CCC(=O)O1` (stereo not given), the “activity change, negative = cytotoxicity” value is -0.455%.
Turning to `CCN(CC)c1ccc2c(-c3ccc(S(=O)(=O)O)cc3S(=O)(=O)[O-])c3ccc(=[N+](CC)CC)cc-3oc2c1`, the Potency was 17.8 µM (active).
Regarding `COc1ccc(/C=C/S(=O)(=O)NC(=O)c2ccc(C)cc2Cl)cc1`, the “activity change, negative = cytotoxicity” value was 0.303%.
Take `N[C@@H](Cc1cc(I)c(O)c(I)c1)C(=O)O`: the “activity change, negative = cytotoxicity” value is -0.507% [at 42.5 µM].
Same read-out and setting: with `C=CC(=O)OCC(Br)CBr` (stereo not given) the figure was -5.69%.
Regarding `O=C1CCC(C2CCCCC2)CC1`, the “activity change, negative = cytotoxicity” value is 11.4%.
With `COc1ccc(C(=O)N2CCN(CC(=O)N3CCOCC3)CC2)cc1`, the “activity change, negative = cytotoxicity” value was -0.503% [at 42.5 µM].
Still for that read-out and setting: with `COCCC(=O)OC` the figure was -1.48%; with `Cc1nc2ccc(Cl)cc2[nH]1`, 0.503%; with `CC(C)(C)C(=O)C(=O)O`, 4.07%.
The same measure, in the same setting: with `COc1cccc(O)c1O` the figure was -17.4%.
For `N=C1C=CC(=C(c2ccc(N)cc2)c2ccc(N)cc2)C=C1`, the Potency was 27.3 µM (active).
Consider `O=C1c2ccccc2C(=O)C1c1ccc2ccccc2n1`, for which the “activity change, negative = cytotoxicity” value is 3.35% [at 42.5 µM].
The same measure, in the same setting: under `CN1CCN(C2=Nc3cc(F)ccc3Cc3ccccc32)CC1` stands -0.222% [at 42.5 µM]; under `CC1=NN(c2ccc(C(=O)O)cc2)C(=O)C1`, -2.25%.
For the molecule `Oc1ccc(Oc2ccccc2)cc1`, the “activity change, negative = cytotoxicity” value is 3.72%.
For `CC(C)(O)CCCC1=CCC(C=O)CC1` (stereo not given), the “activity change, negative = cytotoxicity” value is 2.1%.
On the same count and under the same terms, with `NS(=O)(=O)Cc1noc2ccccc12` the figure was 4.43% [at 42.5 µM].
On to `COc1ccc(C(=O)c2ccc(OC)cc2O)c(O)c1`, for which the “activity change, negative = cytotoxicity” value was 13.5%.
Same read-out and setting: under `Fc1ccc([C@@H]2CCNC[C@H]2COc2ccc3c(c2)OCO3)cc1` stands -21.1% [at 42.5 µM].
Turning to `CCOC(=O)O[C@H](C)OC(=O)c1ccc2c(c1)cc(C(=O)NC1CCN(C(C)C)CC1)n2Cc1cc(-c2ccc(Cl)s2)on1`, the Potency was 11.4 µM (active).
Regarding `CC1=C(/C=C/C(C)=C\C=C\C(C)=C\C(=O)O)C(C)(C)CCC1`, the “activity change, negative = cytotoxicity” value is 3.33%.
The same measure, in the same setting: under `Cc1cccc(N(C)C(=S)Oc2ccc3c(c2)CCC3)c1` stands 26.3% [at 42.5 µM]; under `CCCC(=O)OCCC(C)C`, 5.18%; under `COc1ccccc1NC(=O)c1cc2ccccc2cc1O`, -4.8%.
On the same count and under the same terms, under `O=C(CCBr)N1CCN(C(=O)CCBr)CC1` stands 3.99% [at 42.5 µM]; under `CN(C)CCC=C1c2ccccc2C=Cc2ccccc21`, -10.6% [at 42.5 µM]; under `O=C(O)c1cccc(Oc2ccccc2)c1`, 2.76%.
Still for that read-out and setting: under `COc1ccc([C@@H]2Sc3ccccc3NC(=O)[C@@H]2O)cc1` stands 6.9% [at 42.5 µM].
In the case of `Oc1ccc(C2CNCCc3c2cc(O)c(O)c3Cl)cc1` (stereo not given), the “activity change, negative = cytotoxicity” value was -9.58% [at 42.5 µM].
On the same count and under the same terms, under `CC(c1cc(C(C)(C)C)cc(C(C)(C)C)c1O)c1cc(C(C)(C)C)cc(C(C)(C)C)c1O` stands -0.0799%; under `Nc1ccc(S(=O)(=O)NCc2ccccc2)cc1`, 6.33% [at 42.5 µM]; under `Nc1[nH]c(=O)ncc1F`, 1.76% [at 42.5 µM].
Still for that read-out and setting: with `O=Cc1ccccc1[N+](=O)[O-]` the figure was 1.83%; with `CCC1CCC(CCC(=O)O)C1` (stereo not given), 4.12%.
As for `CCCCCCCCCCCCCCCCCC(=O)OCCCCCCCCCCCCCC(C)C`, the “activity change, negative = cytotoxicity” value is 10.6%.
With `CCCCCCCCCCCCCCCCCl`, the activity change, negative = cytotoxicity was -5.35% [at 19 µM].
Still for that read-out and setting: with `CCCOC(=O)c1ccc(O)cc1` the figure was 1.55%.
The same measure, in the same setting: with `CC1COc2c(N3CCN(C)CC3)c(F)cc3c(=O)c(C(=O)O)cn1c23` (stereo not given) the figure was -3.98% [at 42.5 µM]; with `CCCCS`, -1.39%.

The values above are taken from PubChem BioAssay (Tox21).
